Source: PubChem (National Center for Advancing Translational Sciences (NCATS))
An excerpt weighted towards active compounds, which were near 3.1% of everything screened.
VDR inh – vitamin D3 receptor (human) inhibition; Potency, µM, usual class: inhibitors; AID 504847; hit rate 0.93% among 400,000; VDR-SRC2-3 peptide fluorescence polarization, 2 h; P11473
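After 23 nl compound addition and a short centrifugation, plates sat for 2 hours at ambient temperature; polarization of fluorescence then indicated loss of VDR binding to peptide SRC2-3.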
PLK1 PBD block – PLK1 (human) polo-box domain binding inhibition; P53350; Plk1 PBD binding of FITC phosphopeptide, fluorescence polarization; Potency, µM, hits mostly inhibitors; hit rate 2.8% among 360,000; AID 720504; further: series mostly up to about 57 µM; nearly all actives have a fitted effect of over 65% in size
TSHR antagonist – blocks TSH signaling through the human TSH receptor. activity change, negative = inhibition, % at 11.5 µM. P16473. TSHR-expressing cells, TSH-stimulated cAMP HTRF, 2 h; stronger effect = lower value. AID 504810. hit rate 0.2% among 330,000;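 active means activity change below a set negative limit, meaning inhibition stronger than a set level, cut at about -70% in these data; inconclusive means activity change between two set negative limits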
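Cell-based HTRF cAMP assay; TSHR cells + compound, TSH EC80 (4nM final), 2 h, 37 deg C. Lysis with anti-cAMP cryptate and cAMP-d2, 30 min RT, read 665/620 nm.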
uPA surface inh – inhibitors of cell surface uPA generation; cell surface uPA generation assay, qHTS; AID 540303; Potency, µM (titrated, usually from 38.3 µM), most hits filed as inhibitors; hit rate 0.31% among 330,000; active means well fitted inhibition curve with a large enough effect; inconclusive means small, poorly fitted or top-dose-only effect; inactive means no such curve, though single readings can be large or run the other way; tested in mouse RAW 264.7 cells; further: nearly all actives have a fitted effect of over 55% in size
PTAP TSG101 blk – blocks PTAP/TSG101 interaction to inhibit HIV-1 budding; 340,000 tested, under 10 active; AID 493005; Potency, µM (titrated, usually from 115 µM), hits mostly inhibitors; Q99816; Fluorescence polarization, FITC-PTAP peptide / Tsg101 binding; active means well fitted inhibition curve with a large enough effect in the main read-out, with a control signal flat, not every such curve was filed as active; inconclusive means small, poorly fitted or top-dose-only effect, or effect the other way, or a change in a side signal; inactive means no such curve, though single readings can be large or run the other way
Target sequence (Q99816 whole entry, looked up): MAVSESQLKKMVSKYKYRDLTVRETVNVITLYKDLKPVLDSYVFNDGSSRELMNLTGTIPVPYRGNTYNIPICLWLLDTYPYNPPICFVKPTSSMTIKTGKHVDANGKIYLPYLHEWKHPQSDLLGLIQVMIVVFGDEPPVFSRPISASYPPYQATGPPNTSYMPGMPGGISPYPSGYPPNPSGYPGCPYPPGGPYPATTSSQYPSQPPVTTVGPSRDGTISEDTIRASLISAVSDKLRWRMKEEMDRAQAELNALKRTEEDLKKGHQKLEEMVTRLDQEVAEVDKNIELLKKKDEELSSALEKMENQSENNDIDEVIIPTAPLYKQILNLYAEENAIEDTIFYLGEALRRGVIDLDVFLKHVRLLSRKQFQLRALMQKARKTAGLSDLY
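FP read-out: FITC-PTAP peptide, 50 nM final, binding Tsg101 binding domain, 10 uM final; 20 min, r.t.; 10 mM HEPES pH 7.5, 0.15 M NaCl, 0.01% Tween 20, 3 mM EDTA, 0.1 mM TCEP.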
Of the large screens only hits and unclear results are named; the others gave an inactive call. Unless noted, the call rests on the fitted dose curve; in most records, active means well fitted curve in the direction sought with a large enough effect; inconclusive means small, poorly fitted or top-dose-only effect, or another doubt; inactive means no such curve, though single readings can be large; an effect the other way counts as inactive or inconclusive.

O=C(Nc1ccc(F)cc1)N1CCc2ccccc2C1	PLK1 PBD block 21.2µM
CCOC(=O)C(Cc1ccccc1)NC(=O)CCc1nnc2ccc(N3CCCC3)nn12 (stereo not drawn)	PLK1 PBD block 24µM
Cc1nc(NC(=S)NC(=O)c2cncc(Br)c2)ccc1Br	VDR inh inconclusive, PLK1 PBD block 21µM
CC(=O)N1N=C(c2ccc(C)cc2)OC1c1ccc(Br)cc1 (stereo not drawn)	none
O=S(=O)(c1ccc(=S)[nH]c1)N1CCCCCC1	VDR inh inconclusive, PLK1 PBD block inconclusive
Cc1ccc(-c2c(=O)n(O)c3ccccc3[n+]2[O-])cc1	none
Cc1ccc(NC(=O)Nc2cccc(Cl)c2)c(C(=O)O)c1	VDR inh inconclusive, PLK1 PBD block 19µM, uPA surface inh inconclusive
NS(=O)(=O)c1ccc(NC(=S)N2CCN(Cc3ccc4c(c3)OCO4)CC2)cc1	PLK1 PBD block 11.9µM
CC(C)CS(=O)(=O)C1=NSC2=NC(=O)/C(=C\c3ccc(OC(=O)c4ccco4)cc3)C(=N)N21	VDR inh inconclusive, PLK1 PBD block 23.8µM
COc1cccc(CN(C)Cc2c(O)ccc3ccccc23)c1	PLK1 PBD block 17µM
Cc1nnc(NC(=O)C2COc3ccccc3O2)s1 (stereo not drawn)	PLK1 PBD block 21µM
COC(=O)CSc1nc2nc(-c3cccs3)cc(C(F)(F)F)c2c(=O)[nH]1	none
CC(C)C[C@@H](CC(=O)N[C@@H](CCC(=O)O)CC(=O)O)NC(=O)[C@@H]1CNCC[C@H]1NC(=O)C[C@H](CCCN)NC(=O)C[C@H](Cc1c[nH]c2ccccc12)NC(=O)[C@@H]1CCCC[C@H]1N	none (no result: PLK1 PBD block, TSHR antagonist, uPA surface inh, PTAP TSG101 blk)
CCC(C)c1ccc(-n2c(=O)c3ccccc3n3c(=S)[nH]nc23)cc1 (stereo not drawn)	PLK1 PBD block 21.2µM
COc1ccc(NC(=O)c2ccc(Cc3ccc(C)cc3)o2)cc1	none
CCCNc1c(NS(=O)(=O)c2ccc3c(c2)CCCC3)c(=O)oc2ccccc12	none
CS(=O)(=O)Nc1c(O)ccc2c1CCCC2C1=NCCN1 (stereo not drawn)	none (no result: PLK1 PBD block, TSHR antagonist, uPA surface inh, PTAP TSG101 blk)
Cc1ccc(C(=O)NNC(=O)CSc2nc(N)cc(N)n2)cc1	PLK1 PBD block 26.7µM
O=C(O)C(c1ccccc1)N1C(=O)/C(=C\c2ccc(-c3ccccc3Cl)o2)SC1=S (stereo not drawn)	VDR inh 50µM, PLK1 PBD block inconclusive, PTAP TSG101 blk inconclusive
O=C(c1c(F)c(F)c(F)c(F)c1F)N1CCc2ccccc21	VDR inh inconclusive, PLK1 PBD block 24µM (no result: TSHR antagonist)
Cc1cc(C)nc(Nc2n[nH]c(COc3ccccc3)n2)n1	VDR inh inconclusive, PLK1 PBD block 3.4µM
COCc1ccc(C(=O)N2CCCC(C(=O)c3ccc(Cl)cc3C)C2)o1 (stereo not drawn)	VDR inh inconclusive, PLK1 PBD block 19µM
CCCCCOC(=O)c1[nH]c2c(c1C)C(=O)CC(c1ccco1)C2 (stereo not drawn)	VDR inh 79.4µM, PLK1 PBD block 23.8µM
CCCCN1C(=O)C(CC(=O)NCCN2CCOCC2)CC(C(=O)N2CCCCCC2)=C1C (stereo not drawn)	none (no result: VDR inh, TSHR antagonist, uPA surface inh, PTAP TSG101 blk)
N=c1nc(-c2ccccc2)n(-c2ccccc2)s1	VDR inh 12.6µM (no result: PLK1 PBD block, TSHR antagonist, uPA surface inh, PTAP TSG101 blk)
O=C1CCCCC1c1cccc2ccccc12 (stereo not drawn)	none
CCOC(=O)c1c(-c2cccc(C)c2)csc1NC(=O)C1CC=CCC1C(=O)O (stereo not drawn)	PLK1 PBD block inconclusive
CCCC(=O)NC(=S)Nc1ccccc1C(=O)OC	PLK1 PBD block 29.9µM
O=C(C1COc2cc(S(=O)(=O)Nc3ccc(Cl)cc3)ccc2O1)N1CCCC1 (stereo not drawn)	none (no result: PLK1 PBD block, TSHR antagonist, uPA surface inh, PTAP TSG101 blk)
Cc1cccc(S(=O)(=O)NNC(=O)Cc2cccn2C)c1	PLK1 PBD block 27µM
CCC(c1nnc(SCC(=O)Nc2cc(C)on2)o1)N(C)C (stereo not drawn)	PLK1 PBD block inconclusive
CC(OC(=O)c1ccc2c(=O)n3c(nc2c1)CCC3)C(N)=O (stereo not drawn)	PLK1 PBD block 21.2µM
Cc1ccccc1-c1cc(N2CCNCC2)ncn1	VDR inh 45µM (no result: PLK1 PBD block, TSHR antagonist, uPA surface inh, PTAP TSG101 blk)
COc1cccc(OCc2cc(=O)n3c(-c4ccccc4)csc3n2)c1	none (no result: PLK1 PBD block, TSHR antagonist, uPA surface inh, PTAP TSG101 blk)
Cc1cc2oc(C(=O)NCCc3ccc(S(N)(=O)=O)cc3)c(C)c2cc1C	none
CCNc1ccc(C(=O)O)cc1N	VDR inh 79µM
COc1cc(OC)c2c(-c3cccc(-c4sccc4C(C)=O)c3)cc(=O)oc2c1	uPA surface inh 2.82µM
Cc1cc(C(=O)COC(=O)c2cccnc2Cl)c(C)n1CC1CCCO1 (stereo not drawn)	VDR inh 89µM, uPA surface inh 1.6µM
CCOC(=O)C1(c2ccccc2)CCCNC1=O (stereo not drawn)	none (no result: VDR inh, TSHR antagonist, uPA surface inh, PTAP TSG101 blk)
CC(C)(C)Cc1nnc(NC(=O)Cc2cccs2)s1	PLK1 PBD block 18.9µM
Cc1ccccc1C(=O)Oc1ccc(Br)cc1C(=S)N1CCCC1	none
Cc1ccccc1-c1nc2c(=O)n(C)c(=O)nc-2n(C)n1	none (no result: PLK1 PBD block, TSHR antagonist, uPA surface inh, PTAP TSG101 blk)
COc1cccc(CNC(=O)CCn2ccc3cc(S(=O)(=O)N4CCC(C)CC4)ccc32)c1	none
CC1=C(C)/C(=N/OC(=O)c2cccc([N+](=O)[O-])c2)C=CC1=O	PLK1 PBD block 4.23µM
COc1ccc(C(=O)c2sc3nc4c(c(C(F)(F)F)c3c2N)CN(C(C)=O)CC4)cc1OC	none (no result: PLK1 PBD block, TSHR antagonist, uPA surface inh, PTAP TSG101 blk)
CCc1ccccc1NC1=NCC(=O)N1Cc1ccc2c(c1)OCO2	PLK1 PBD block 29.9µM
CN1CCC(N(C)C(=S)NC(=O)c2cc(-c3cccc(Br)c3)nc3ccccc23)CC1	PLK1 PBD block 21µM
CCCc1cc(=O)n2nc(N3CCC(C(=O)NCc4ccco4)CC3)sc2n1	PLK1 PBD block 23.8µM
O=C(O)c1cccc(-c2ccc(/C=C3/SC(=Nc4ccccc4)N(Cc4cccnc4)C3=O)o2)c1	PLK1 PBD block 24µM
CCc1ccccc1Nc1ccc(C(=O)O)cc1N	none
CC(/C=C1\SC(=S)N(CCC(=O)Nc2ccccc2O)C1=O)=C\c1ccccc1	none (no result: PTAP TSG101 blk)
COC(=O)c1ccc(CN2CCCC(CCC(=O)NCc3ccc(C)o3)C2)cc1 (stereo not drawn)	PLK1 PBD block 24µM
COc1ccc(C(=O)C2CCCN(C(=O)c3ccnn3C)C2)c(C)c1 (stereo not drawn)	none
CC(=O)N/N=C/c1cc(C(C)(C)C)cc(/C=N/NC(C)=O)c1O	PLK1 PBD block 21.2µM
CCc1ccc2oc(-c3ccc(OC)cc3)cc(=Nc3cccc(C(=O)O)c3)c2c1	VDR inh 79.4µM, PLK1 PBD block 26.7µM
Cc1cc(C(C)(C)C)cc(C)c1C[n+]1ccc2ccccc2c1	uPA surface inh 4.5µM
COc1ccc(C2=NC(c3ccncc3)=Nc3ccc(OC)cc3N2)cc1	none (no result: PLK1 PBD block, TSHR antagonist, uPA surface inh, PTAP TSG101 blk)
COCCN(CC(=O)NCC1CCCO1)C(=O)CCC(=O)Nc1ccccn1 (stereo not drawn)	VDR inh 35.5µM, PLK1 PBD block 4.74µM
Nc1ccc(O)cc1	VDR inh 79µM (no result: PLK1 PBD block, TSHR antagonist, uPA surface inh, PTAP TSG101 blk)
COc1ccc(/C=C/C(=O)c2cc(O)ccc2O)cc1	VDR inh 7.9µM (no result: PLK1 PBD block, TSHR antagonist, uPA surface inh, PTAP TSG101 blk)
